PubChem BioAssay AID687038 (Broad Institute, 2013)
Active and inactive are the calls of the source.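 The calls were made as follows: active = curve showing a falling signal whose half-maximal concentration is at most twice the top valid dose; inconclusive = flat curve with a moderate drop, or an unreliable fit; inactive = the rest.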

test: endogenous miR-21 quantity in Huh7 cells – cell-based, RT-qPCR, dry powder, selectivity assay for miR-122 inhibitor project, dose response (AID 687038); conditions: Huh7 miR-21 levels, qRT-PCR, 48 h; series mostly up to 35 µM

outcome, inactive:
C[C@@H]1CN([C@@H](C)CO)S(=O)(=O)c2ccc(C#Cc3ccncc3)cc2O[C@H]1CN(C)C(=O)C1CCOCC1
CN1C(=O)c2cc(NC(=O)c3cccc(F)c3)ccc2OC[C@@H]2O[C@H](CC(=O)O)CC[C@@H]21
CN1C(=O)c2cc(NC(=O)c3cccc(F)c3)ccc2OC[C@H]2O[C@@H](CC(=O)O)CC[C@@H]21
C[C@H]1CN([C@@H](C)CO)C(=O)c2cc(-c3ccc(C#N)cc3)cnc2O[C@H]1CN(C)C(=O)c1ccccc1
O=C(CN=C1NS(=O)(=O)c2ccccc21)Nc1ccccc1N1CCCCCC1
CN1C(=O)c2cc(NC(=O)c3cccc(F)c3)ccc2OC[C@H]2O[C@H](CC(=O)O)CC[C@H]21
O=C(Nc1ccc(-c2nc3ccccc3o2)cc1)c1cc(-n2cnnc2)ccc1Cl
O=C(NCCC1=CCCCC1)c1ccc2c(c1)sc1nc(-c3ccccc3)cn12
Nc1ccc(Oc2ccc(Br)cc2)cc1
C[C@H]1CN([C@@H](C)CO)C(=O)c2cc(C#Cc3ccccc3F)cnc2O[C@@H]1CN(C)C(=O)C1CCCCC1
O=C(CNCCC1=CCCCC1)Nc1ccccc1N1CCCCCC1
COc1cccc(C(=O)Nc2ccc3c(c2)C(=O)N(C)C[C@@H](OC)[C@@H](C)CN[C@@H](C)CO3)c1
Cc1cc(C(C)(C)C)cc(S(=O)(=O)N2CCOCC2)c1C
O=S(=O)(NCCc1ccncc1)c1ccccc1
Nc1ccc(Oc2ccc(Cl)cc2)cc1
